In PubChem BioAssay:
Where “and” joins values, the source holds several entries; their conditions need not be identical. Identical values can stand only once. Calls of active or inactive are those of the source.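 How the source made its calls, unless noted: active means thallium flux through the channel raised or lowered by more than 3 SD from vehicle-only wells, actives on both sides; inactive means the rest.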

Assays:
[1] = test system: Hepatitis C virus NS3 helicase; test: HCV NS3 helicase inhibitors, primary screen, biochemical, fluorescence polarization, NIH Clinical Collection (AID 743270; call rule not given here); details: NS3 helicase binding to Cy5-dT15 DNA, stronger effect = higher value, concentration not given here
[2] = biological target: Single-stranded DNA-binding protein (Escherichia coli (strain K12)) (UniProt P0AGE0); test: E. coli SSB displacement from DNA, counter-screen for HCV NS3 helicase inhibitor project, biochemical, fluorescence polarization, NIH Clinical Collection (AID 743271; in the data active means inhibition above about 28%); details: stronger effect = higher value, concentration not given here
[3] = fluorescence interference in NS3h assay format, artefact control for HCV NS3 helicase inhibitor project, biochemical, NIH Clinical Collection (AID 743272; call rule not given here;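 further: HCV NS3 helicase with a Cy5 labelled single stranded DNA probe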); details: fluorescence interference counterscreen, stronger effect = lower value
[4] = stimulators of nuclear beta-catenin in C2C12, primary screen, imaging, WNT3A-conditioned medium, mouse C2C12, NPC library (AID 1117326; in the data active means nuclear beta-catenin stimulation mostly above about 4.2%, no sharp cut-off; inactive means mostly below about 10%); details: stronger effect = higher value
[5] = stimulators of insulin release from INS-1E, primary screen, cell-based, 5 mM glucose, NPC library (AID 1117329;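 active means compound raises insulin release from rat beta cells at 5 mM glucose, no numeric limit stated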); details: rat INS-1E insulin secretion, at 10 µM, stronger effect = higher value
[6] = growth inhibition of GSK3B-pretreated HCT116 cells – cell-based, CellTiter-Glo, 0.2 to 20 µM (AID 1117336;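 active means compounds lowering colon cancer cell viability after pretreatment blocking the GSK3B kinase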); details: HCT116 viability after GSK3B inhibitor, at 20 µM, stronger effect = higher value
[7] = inhibition of endothelial tube formation, primary screen, imaging, VEGF stimulated, CD31 staining, tube area, NPC library (AID 1117340;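 active means compound that reduces growth-factor-driven endothelial tube area in a mixed cell culture, no cutoff stated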); details: VEGF-stimulated ADSC/ECFC co-culture, at 10 µM, stronger effect = higher value
[8] = glucagon-like peptide 1 release enhancers, primary assay, NCI-H716 cell line, NPC library (AID 1117341;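 active means compound raises GLP1 secretion from the human gut endocrine cells, with no numeric limit stated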); details: NCI-H716 cells, at 10 µM, stronger effect = higher value
[9] = HCT116 colon cancer cell growth inhibition, primary screen, CellTiter-Glo luminescence, NPC library (AID 1117342;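 active means compounds that lower survival of HCT116 colon cancer cells in the luminescence readout, no numeric limit stated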); details: at 20 µM (top of the series)
[10] = CellTiter-Glo luminescent readout of SW480 viability loss, NPC library primary (AID 1117343;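 active means compounds that lower viability of the colon cancer cells in the luminescence readout, with no numeric limit stated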); details: CellTiter-Glo luminescence; at 20 µM (top of the series)
[11] = decreased DLD-1 cellular survival, CellTiter-Glo luminescent readout, NPC compound collection, primary HTS (AID 1117346;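 active means compounds that lower survival of DLD-1 colon cancer cells in the luminescence readout, no cutoff given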); details: DLD-1 viability, CellTiter-Glo luminescence; at 20 µM (top of the series)
[12] = biological target: 6-phosphogluconate dehydrogenase, decarboxylating (Homo sapiens) (UniProt P52209); test: 6PGD enzyme inhibitors, primary screen, biochemical, human, recombinant enzyme, NADPH absorbance (AID 1159550;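 active means at least 20% inhibition of 6-phosphogluconate dehydrogenase activity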); details: recombinant 6PGD, NADPH absorbance 341 nm; at 10 µM; stronger effect = higher value
Sequence of 6-phosphogluconate dehydrogenase, decarboxylating (Homo sapiens) (P52209 whole entry, looked up): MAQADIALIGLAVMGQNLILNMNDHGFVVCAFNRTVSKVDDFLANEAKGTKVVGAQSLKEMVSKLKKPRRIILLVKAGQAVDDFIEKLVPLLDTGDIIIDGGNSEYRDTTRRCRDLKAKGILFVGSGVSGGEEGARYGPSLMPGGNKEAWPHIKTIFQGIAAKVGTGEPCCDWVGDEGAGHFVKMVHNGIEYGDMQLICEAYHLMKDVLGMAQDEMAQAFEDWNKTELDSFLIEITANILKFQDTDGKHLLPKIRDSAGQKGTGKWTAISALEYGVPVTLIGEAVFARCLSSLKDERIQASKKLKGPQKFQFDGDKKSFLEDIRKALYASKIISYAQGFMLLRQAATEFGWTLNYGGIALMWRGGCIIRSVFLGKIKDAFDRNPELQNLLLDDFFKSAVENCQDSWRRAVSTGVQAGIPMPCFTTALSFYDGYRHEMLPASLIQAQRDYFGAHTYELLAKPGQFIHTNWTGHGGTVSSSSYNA

[13] = differential killing of epithelial or mesenchymal cells, primary screen, imaging, PC-3E GFP, TEM4-18 mCherry, co-culture (AID 1345086;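 active means compounds killing one labelled cell type while sparing the other, by normalised counts and ratio limits, not self-fluorescent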;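 on all read-outs here: cells exposed to compound for 72 h before imaging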;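 on red/green cell ratio (normalised): normalised mesenchymal count divided by normalised epithelial count so high means epithelial killing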); details: imaging cell counts, at 1 µM; for red/green cell ratio (normalised): actives lie on both sides, counts scaled to control wells, 1 = unselective
[14] = survival rescue of mitochondrial mutant cells in low glucose, primary screen, MELAS cybrids, Rieske KO mouse fibroblasts, CellTiter-Glo (AID 1508586;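 active means mean z-score across replicates of 1.96 or higher in either the MELAS or the Rieske mutant cell line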;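 further: z relative to plate mean and SD of compound and empty wells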)
[15] = biological target: NAD(+) hydrolase SARM1 (Homo sapiens) (UniProt Q6SZW1); test: SARM1 TIR NADase inhibitors, cell lysate, NAD-Glo luminescence (AID 1508614;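 active means compound whose remaining NAD level is above about 45 nM, limit read from the data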); details: SAM-TIR HEK293T lysate NADase, at 1 µM, stronger effect = higher value
Sequence of NAD(+) hydrolase SARM1 (Homo sapiens) (Q6SZW1 whole entry, looked up, the tested form may be a part): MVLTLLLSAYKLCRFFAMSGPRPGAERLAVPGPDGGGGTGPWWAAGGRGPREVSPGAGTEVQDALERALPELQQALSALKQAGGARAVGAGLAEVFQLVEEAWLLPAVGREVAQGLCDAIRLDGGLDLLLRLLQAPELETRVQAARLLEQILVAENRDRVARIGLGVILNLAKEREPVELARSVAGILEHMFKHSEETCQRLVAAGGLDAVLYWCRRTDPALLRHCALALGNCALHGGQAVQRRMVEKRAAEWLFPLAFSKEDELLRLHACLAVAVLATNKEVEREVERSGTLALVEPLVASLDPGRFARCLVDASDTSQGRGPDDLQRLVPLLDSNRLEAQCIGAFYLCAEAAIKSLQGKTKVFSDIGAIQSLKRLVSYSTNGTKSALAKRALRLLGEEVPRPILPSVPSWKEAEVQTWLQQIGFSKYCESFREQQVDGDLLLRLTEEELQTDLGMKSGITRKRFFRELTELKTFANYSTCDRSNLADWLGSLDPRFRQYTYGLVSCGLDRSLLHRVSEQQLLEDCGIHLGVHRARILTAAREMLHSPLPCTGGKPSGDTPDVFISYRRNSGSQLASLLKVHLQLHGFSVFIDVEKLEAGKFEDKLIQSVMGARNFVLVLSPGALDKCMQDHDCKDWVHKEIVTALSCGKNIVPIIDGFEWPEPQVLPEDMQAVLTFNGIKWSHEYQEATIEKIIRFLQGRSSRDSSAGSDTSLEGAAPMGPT

[16] = biological target: Mitogen-activated protein kinase 7 (Homo sapiens) (UniProt Q13164); test: ERK5 transactivation activators in reporter cells, primary screen, cell-based, HTS (AID 1508626;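 active means luciferase signal above three times the same-plate solvent-only control wells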;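 further: luciferase driven by Gal4-ERK5 fusion binding five Gal4 sites before minimal TATA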); details: HeLa Gal4-ERK5 transactivation, 18 h, at 5 µM, stronger effect = higher value
Sequence of Mitogen-activated protein kinase 7 (Homo sapiens) (Q13164 whole entry, looked up, the tested form may be a part): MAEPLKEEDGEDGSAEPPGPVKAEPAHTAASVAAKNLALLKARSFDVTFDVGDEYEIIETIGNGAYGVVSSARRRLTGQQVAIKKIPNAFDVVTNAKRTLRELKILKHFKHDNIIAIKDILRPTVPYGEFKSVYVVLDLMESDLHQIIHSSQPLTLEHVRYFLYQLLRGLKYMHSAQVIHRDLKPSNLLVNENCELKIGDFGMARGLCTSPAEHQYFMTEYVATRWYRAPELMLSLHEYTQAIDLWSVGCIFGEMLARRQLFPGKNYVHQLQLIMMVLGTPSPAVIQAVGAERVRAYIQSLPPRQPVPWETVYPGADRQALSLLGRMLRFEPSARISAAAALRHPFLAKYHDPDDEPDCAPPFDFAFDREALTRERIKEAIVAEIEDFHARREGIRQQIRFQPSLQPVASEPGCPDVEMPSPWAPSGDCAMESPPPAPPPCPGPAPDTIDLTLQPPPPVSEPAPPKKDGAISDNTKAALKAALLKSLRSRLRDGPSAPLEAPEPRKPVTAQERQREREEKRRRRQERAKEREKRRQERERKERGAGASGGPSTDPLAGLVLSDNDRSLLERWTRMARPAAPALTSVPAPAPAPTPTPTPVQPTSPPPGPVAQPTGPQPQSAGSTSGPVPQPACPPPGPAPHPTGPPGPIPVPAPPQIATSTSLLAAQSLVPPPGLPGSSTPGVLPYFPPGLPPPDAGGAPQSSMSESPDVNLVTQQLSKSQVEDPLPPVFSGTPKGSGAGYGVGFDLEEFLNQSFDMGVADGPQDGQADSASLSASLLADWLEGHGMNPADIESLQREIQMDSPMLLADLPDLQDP

[17] = test system: F380Y; test: modulators of BK channel variants, profiling panel, selectivity assay, cell-based, U2OS BacMam, thallium flux, beta subunits (AID 1259406); details: at 30 µM;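 further: initial slope of Thallos dye fluorescence rise after thallium is added; log ratio against the mean of 0.3% DMSO vehicle wells on the same plate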
[18] = test system: F380Y/beta2Delta; test: as above; details: at 30 µM
[19] = biological target: Calcium-activated potassium channel subunit alpha-1 (Homo sapiens) + Leucine-rich repeat-containing protein 26 (Homo sapiens) (UniProt Q12791+Q2I0M4); test: as above; details: F380Y/Slo1WT/gamma1, at 30 µM
Sequence of Calcium-activated potassium channel subunit alpha-1 (Homo sapiens) + Leucine-rich repeat-containing protein 26 (Homo sapiens) (Q2I0M4 whole entry, looked up, one chain of several): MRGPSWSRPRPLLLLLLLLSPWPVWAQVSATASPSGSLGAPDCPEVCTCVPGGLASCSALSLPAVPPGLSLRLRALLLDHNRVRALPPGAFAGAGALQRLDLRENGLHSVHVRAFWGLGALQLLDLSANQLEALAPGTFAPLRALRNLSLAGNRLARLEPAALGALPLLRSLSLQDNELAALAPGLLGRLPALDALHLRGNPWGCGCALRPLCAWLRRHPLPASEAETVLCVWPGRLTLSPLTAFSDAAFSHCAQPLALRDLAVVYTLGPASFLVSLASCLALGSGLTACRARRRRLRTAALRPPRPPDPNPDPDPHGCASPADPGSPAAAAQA

[20] = measured here: epithelial PC-3E GFP cell survival
[21] = measured here: mesenchymal TEM4-18 mCherry cell survival
[22] = MELAS cybrid survival, CellTiter-Glo 48 h, stronger effect = higher value
[23] = Rieske KO mouse fibroblast survival, CellTiter-Glo 72 h

Cc1nc2ccccn2c(=O)c1CCN1CCC(C(=O)c2ccc(F)cc2)CC1
-0.116: z-score [14, 23]
inactive: inhibition [1] 5.94% | inhibition [2] 3.75% | fluorescence ratio [3] 0.93 | nuclear beta-catenin stimulation ([4]; at 10 µM) -0.7% | insulin secretion stimulation [5] 3.35% | viability decrease [6] 24.3% | tube area decrease [7] 6% | GLP1 secretion stimulation [8] 10.6% | viability decrease (inhibition) [10] 30.7% | viability decrease (inhibition) [11] 11.5% | inhibition [12] 0.157% | red/green cell ratio (normalised) [13] 1.29 | z-score [14, 22] -0.0109 | remaining NAD [15] 10 nM | luciferase signal [16] 52 AU | log fold change Tl+ flux [17] 0.00566 | log fold change Tl+ flux [18] -0.00369 | log fold change Tl+ flux [19] -0.0679
1.12: normalised cell number [13, 21]
0.87: normalised cell number [13, 20]
active: inhibition of viability [9] 67.9%
-2.4%: nuclear beta-catenin stimulation ([4]; stimulation, at 2 µM)

CN(C)CCC=C1c2ccccc2CCc2ccccc21
1.31: normalised cell number [13, 20] | normalised cell number [13, 21]
active: insulin secretion stimulation [5] 41.5% | viability decrease (inhibition) [10] 72.1% | log fold change Tl+ flux [17] 0.184 | log fold change Tl+ flux [18] 0.179
1.1%: nuclear beta-catenin stimulation ([4]; stimulation, at 2 µM)
inactive: inhibition [1] -7.73% | inhibition [2] -2% | fluorescence ratio [3] 0.92 | nuclear beta-catenin stimulation ([4]; at 10 µM) -0.4% | viability decrease [6] -59% | tube area decrease [7] 25% | GLP1 secretion stimulation [8] 5% | inhibition of viability [9] 21.5% | viability decrease (inhibition) [11] -1.8% | inhibition [12] 6.7% | red/green cell ratio (normalised) [13] 1 | z-score [14, 22] -0.201 and -0.81 | remaining NAD [15] 10 nM | luciferase signal [16] 36 AU | log fold change Tl+ flux [19] 0.0267
-0.129 and 0.0803: z-score [14, 23]

CC(CN1c2ccccc2Sc2ccccc21)N(C)C (centres undefined)
active: inhibition of viability [9] 76.9% | viability decrease (inhibition) [10] 110% | log fold change Tl+ flux [17] 0.2 | log fold change Tl+ flux [18] 0.393
-0.4%: nuclear beta-catenin stimulation ([4]; stimulation, at 2 µM)
-0.152 and -0.842 and 0.0934: z-score [14, 23]
1.05: normalised cell number [13, 21]
inactive: inhibition [1] -5% | inhibition [2] 3.34% | fluorescence ratio [3] 0.93 | nuclear beta-catenin stimulation ([4]; at 10 µM) 0% | insulin secretion stimulation [5] 7.9% | viability decrease [6] 28.6% | tube area decrease [7] 14.2% | GLP1 secretion stimulation [8] 5.7% | viability decrease (inhibition) [11] 28.8% | inhibition [12] 7.15% | red/green cell ratio (normalised) [13] 0.9 | z-score [14, 22] -0.251 and 0.0297 and -0.48 | remaining NAD [15] 10 nM | luciferase signal [16] 144 AU | log fold change Tl+ flux [19] -0.00524
1.17: normalised cell number [13, 20]

C[C@H](CS)C(=O)N1CCC[C@H]1C(=O)O
-0.06 and -1.18: z-score [14, 23]
1.1: normalised cell number [13, 21]
0.9%: nuclear beta-catenin stimulation ([4]; stimulation, at 2 µM)
1.01: normalised cell number [13, 20]
inactive: nuclear beta-catenin stimulation ([4]; at 10 µM) 0.8% | insulin secretion stimulation [5] -2.3% | viability decrease [6] -11.6% | tube area decrease [7] 12.5% | GLP1 secretion stimulation [8] 2.3% | inhibition of viability [9] -2.6% | viability decrease (inhibition) [10] 27.6% | viability decrease (inhibition) [11] -2.15% | inhibition [12] -3.72% | red/green cell ratio (normalised) [13] 1.1 | z-score [14, 22] -0.272 and -0.072 | remaining NAD [15] 10 nM | luciferase signal [16] 52 AU | log fold change Tl+ flux [17] -0.0244 | log fold change Tl+ flux [18] 0.00669 | log fold change Tl+ flux [19] 0.0254
